This passage reports growth results from PubChem BioAssay (NCI).

Structures are written as SMILES. Compounds without any hit were thinned out: in the full panel of roughly 83,000, 20% have a hit.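 Interpretation: 100, growth as untreated; towards 0, rising growth inhibition; 0, no net growth; 0 to -100, cell death. Compounds scoring below 10 were considered active.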 Unmarked numbers belong to inactive results. The source made the active and inactive calls.

Some test systems named below: SK-MEL-2 melanoma; EKVX NSCLC; SN12C renal; UO-31 renal; TK-10 renal; ACHN renal; CAKI-1 renal; A498 renal; CCRF-CEM leukemia; MOLT-4 leukemia.
What all share (experiment): NCI-60 one-dose screen, 48 h (100 = growth as untreated, 0 = no growth, -100 = all killed)
Conditions in all cases: 10 µM unless noted

On to `Cc1ccc(C(=O)c2ccc(CC(=O)N=Nc3c(O)[nH]c4ccc(Br)cc34)n2C)cc1`, for which the growth is 91.3% in the experiment with SK-MEL-2 melanoma; 74.3% with EKVX NSCLC; 85.2% in the experiment on SN12C renal; 64.7% with UO-31 renal; 131% in the experiment with TK-10 renal; 88.9% with ACHN renal. For the same compound, the growth was 79.7% in the experiment with CAKI-1 renal, 89.3% in the experiment on A498 renal, 95.4% with CCRF-CEM leukemia and 86% in the experiment on MOLT-4 leukemia.

For `COc1ccc(/C=C(/C(=O)n2cnnn2)c2cc(OC)c(OC)c(OC)c2)cc1`, the growth in the experiment on SK-MEL-2 melanoma is 57.6%; in the experiment on EKVX NSCLC it was 46.5%; in the experiment on SN12C renal it was 42.6%; with UO-31 renal, 42.4%; with TK-10 renal, 44.9%; in the experiment on ACHN renal it was 48%. The growth with CAKI-1 renal is 36.1%; in the experiment on A498 renal, 1.86% (active); in the experiment with CCRF-CEM leukemia it was 5.78% (active); with MOLT-4 leukemia it was 40.5%.

For the compound `O=C(CN1CCCCCC1)Nc1nc2ccc(NCc3ccc(Cl)cc3)cc2s1`, the growth with SK-MEL-2 melanoma is 109%; in the experiment on EKVX NSCLC, 96.4%; in the experiment on SN12C renal, 95.5%; in the experiment with UO-31 renal, 88.6%; in the experiment on TK-10 renal it was 110%; in the experiment on ACHN renal it was 88.7%. Also, the growth in the experiment with CAKI-1 renal is 86.1%; in the experiment on A498 renal, 110%; in the experiment on CCRF-CEM leukemia it was 93%; with MOLT-4 leukemia, 92.4%.

Regarding `Cc1ccc(C(=O)c2ccc(CC(=O)NN3C(=O)c4ccccc4C3=O)n2C)cc1`, the growth was 102% in the experiment with SK-MEL-2 melanoma; 100% in the experiment with EKVX NSCLC; 92.8% with SN12C renal; 75.7% in the experiment with UO-31 renal; 111% in the experiment with TK-10 renal; 96.3% with ACHN renal. For the same compound, the growth in the experiment on CAKI-1 renal was 87.4%; with A498 renal it was 104%; in the experiment on CCRF-CEM leukemia it was 110%; in the experiment on MOLT-4 leukemia it was 100%.

On to `N#Cc1nc(-c2ccccc2)oc1S(=O)(=O)N1CCN(c2ccc(F)cc2)CC1`, for which the growth in the experiment on SK-MEL-2 melanoma is 95.2%; in the experiment with EKVX NSCLC it was 118%; in the experiment on SN12C renal it was 79.4%; in the experiment with UO-31 renal, 80.3%; with TK-10 renal, 44.1%; in the experiment on ACHN renal it was 53.8%. In addition, the growth is 62.2% in the experiment on CAKI-1 renal, 110% in the experiment with A498 renal, -31% (active) in the experiment on CCRF-CEM leukemia and -15.7% (active) in the experiment on MOLT-4 leukemia.

As for `N=c1c(S(=O)(=O)c2ccccc2)cc2c(=O)n3ccccc3nc2n1CC1CCCO1` (stereo not given), the growth with SK-MEL-2 melanoma was 112%; in the experiment on EKVX NSCLC, 107%; in the experiment with SN12C renal, 96.8%; with UO-31 renal, 56.4%; with TK-10 renal it was 114%; in the experiment on ACHN renal, 103%. For the same compound, the growth is 85.2% in the experiment with CAKI-1 renal, 84.1% in the experiment on A498 renal, 109% with CCRF-CEM leukemia and 102% in the experiment with MOLT-4 leukemia.

As for `CCCCC#Cc1c(I)n(C)c(=O)[nH]c1=O`, the growth in the experiment with SK-MEL-2 melanoma was 63.2%; with EKVX NSCLC it was 52.9%; in the experiment on SN12C renal, 39.4%; with UO-31 renal, -78% (active); in the experiment with TK-10 renal it was 50%; with ACHN renal, -75.7% (active). Besides, the growth in the experiment on CAKI-1 renal is -54.2% (active); in the experiment with A498 renal, 94.2%; with CCRF-CEM leukemia, -51.4% (active); in the experiment on MOLT-4 leukemia, -61.1% (active).

For `C=C1C(=O)O[C@H]2[C@H]1CC/C(COC(=O)/C=C\C(=O)NCc1ccc(Cn3c(=O)sn(CCCl)c3=O)cc1)=C\CC[C@@]1(C)O[C@@H]21`, the growth in the experiment on SK-MEL-2 melanoma was 85.8%; in the experiment with EKVX NSCLC, 86.2%; in the experiment with SN12C renal it was 89.9%; in the experiment on UO-31 renal, 79.9%; with TK-10 renal, 60.9%; in the experiment with ACHN renal, 44.2%. Further, the growth in the experiment on CAKI-1 renal is 47.9%; in the experiment on A498 renal, 132%; with CCRF-CEM leukemia, 7.92% (active); with MOLT-4 leukemia, 35.1%.

Take `CN(C)CCCC1(c2ccc(F)cc2)OCc2cc(-c3cc4ccccc4s3)ccc21` (stereo not given): the growth with SK-MEL-2 melanoma is 72.3%; with EKVX NSCLC it was 46.8%; in the experiment on SN12C renal, 37%; in the experiment with UO-31 renal, 21%; in the experiment on TK-10 renal, 60.5%; in the experiment with ACHN renal, 14.3%. Also, the growth in the experiment on CAKI-1 renal is 21.4%; with A498 renal it was 81%; in the experiment with CCRF-CEM leukemia, 4.59% (active); in the experiment on MOLT-4 leukemia it was -8.07% (active).

Turning to `O=C(CC(=O)Nc1cccc(C(=O)O)c1)Nc1cccc(C(=O)O)c1`, the growth is 90.7% in the experiment with SK-MEL-2 melanoma; 101% with EKVX NSCLC; 102% with SN12C renal; 88.5% with UO-31 renal; 102% in the experiment on TK-10 renal; 91.6% in the experiment on ACHN renal. In addition, the growth in the experiment with CAKI-1 renal was 86.5%; in the experiment on A498 renal it was 104%; in the experiment on CCRF-CEM leukemia, 94.2%; in the experiment with MOLT-4 leukemia it was 103%.

With `C=C1C(=O)O[C@H]2[C@H]1CC/C(Cn1cc(CCC)nn1)=C\CC[C@@]1(C)O[C@@H]21`, the growth in the experiment on SK-MEL-2 melanoma is 44.7%; in the experiment with EKVX NSCLC, 77.4%; in the experiment on SN12C renal it was 23.1%; with UO-31 renal it was 0.946% (active); in the experiment on TK-10 renal, -15.9% (active); in the experiment on ACHN renal it was -0.504% (active). Further, the growth with CAKI-1 renal was 5.35% (active); with A498 renal, 39%; in the experiment on CCRF-CEM leukemia, -27.4% (active); in the experiment with MOLT-4 leukemia it was -1.09% (active).

Consider `Nn1c(=O)c(=O)[nH]c2c(cnn2-c2ccccc2)c1=O`, for which the growth in the experiment with SK-MEL-2 melanoma was 122%; with EKVX NSCLC it was 98.9%; in the experiment on SN12C renal, 105%; in the experiment with UO-31 renal, 82.2%; in the experiment with TK-10 renal it was 109%; in the experiment on ACHN renal it was 105%. Moreover, the growth in the experiment on CAKI-1 renal was 94.3%; in the experiment with A498 renal, 113%; in the experiment on CCRF-CEM leukemia it was 108%; with MOLT-4 leukemia, 101%.

As for `COc1ccc(Cn2cc(C(=O)N=Nc3c(O)[nH]c4c(C)cccc34)nn2)cc1`, the growth is 91.9% with SK-MEL-2 melanoma; 107% in the experiment with EKVX NSCLC; 62.1% in the experiment on SN12C renal; 14.9% with UO-31 renal; 56.1% in the experiment with TK-10 renal; 38.2% in the experiment with ACHN renal. Further, the growth in the experiment with CAKI-1 renal is 77.1%; in the experiment with A498 renal, 101%; in the experiment on CCRF-CEM leukemia it was 82.8%; with MOLT-4 leukemia, 83.5%.

As for `Clc1ccc(-c2cc(-c3ccccc3)nc(NCCNc3ccnc4cc(Cl)ccc34)n2)cc1`, the growth is 78.8% in the experiment on SK-MEL-2 melanoma; 88.4% with EKVX NSCLC; -48% (active) with SN12C renal; 36.4% in the experiment on UO-31 renal; 106% in the experiment with TK-10 renal; 10.1% with ACHN renal. For the same compound, the growth is 5.52% (active) with CAKI-1 renal, 53.3% with A498 renal, -2.14% (active) with CCRF-CEM leukemia and -1.52% (active) in the experiment on MOLT-4 leukemia.

With `O=C(/C=C/c1ccc(Oc2ccc(Br)cc2)cc1)c1ccc(Br)cc1`, the growth with SK-MEL-2 melanoma was 96.5%; with EKVX NSCLC it was 103%; in the experiment on SN12C renal it was 97.2%; in the experiment on UO-31 renal, 78.8%; with TK-10 renal, 95.2%; in the experiment with ACHN renal it was 102%. Besides, the growth was 93.5% in the experiment with CAKI-1 renal, 73.6% in the experiment with A498 renal, 91.9% in the experiment on CCRF-CEM leukemia and 90.5% with MOLT-4 leukemia.

`COc1ccc2c(c1)c(/C(O)=C1\COC(=O)C1=O)cn2Cc1ccc(F)cc1`: the growth in the experiment with SK-MEL-2 melanoma was 85.5%; with EKVX NSCLC, 106%; with SN12C renal, 92.9%; in the experiment on UO-31 renal it was 72.9%; with TK-10 renal it was 119%; with ACHN renal, 103%. Moreover, the growth is 125% in the experiment on CAKI-1 renal, 91.5% in the experiment on A498 renal, 76.7% in the experiment on CCRF-CEM leukemia and 112% in the experiment with MOLT-4 leukemia.

In the case of `CN1CCN(c2ccc(NC(=O)c3cncnc3Nc3ccc(OCc4cccc(F)c4)c(Cl)c3)cc2)CC1`, the growth in the experiment with SK-MEL-2 melanoma is 120%; in the experiment on EKVX NSCLC, 98.6%; in the experiment with SN12C renal, 63.9%; in the experiment with UO-31 renal, 25%; in the experiment with TK-10 renal, 103%; with ACHN renal, 89.3%. Besides, the growth was 81.5% in the experiment on CAKI-1 renal, 70.8% with A498 renal, 16.2% with CCRF-CEM leukemia and 6.75% (active) in the experiment with MOLT-4 leukemia.

Regarding `Cc1cc2c(cc1C)N(C(=O)CCl)CC(=O)N2`, the growth in the experiment with SK-MEL-2 melanoma is 63.2%; with EKVX NSCLC, 119%; in the experiment with SN12C renal, 39.2%; in the experiment on UO-31 renal it was 78.3%; in the experiment with TK-10 renal, 44.5%; in the experiment on ACHN renal, -8.11% (active). For the same compound, the growth was 103% in the experiment with CAKI-1 renal, 82.9% with A498 renal, -19.9% (active) in the experiment with CCRF-CEM leukemia and 17.1% in the experiment on MOLT-4 leukemia.

For `CSC(SC)=C(C#N)c1nc2ccccc2s1`, the growth was 40% in the experiment with SK-MEL-2 melanoma; 74.2% in the experiment with EKVX NSCLC; 34.9% in the experiment on SN12C renal; 51.8% in the experiment with UO-31 renal; 112% with TK-10 renal; 62.4% with ACHN renal. Further, the growth was 55.8% with CAKI-1 renal, 49.9% in the experiment on A498 renal, 24.7% in the experiment with CCRF-CEM leukemia and 63.6% in the experiment with MOLT-4 leukemia.

For `O=C(CSc1nc(-c2ccccc2)cc(=O)[nH]1)Nc1nc(-c2ccccc2)cs1`, the growth was 96.9% in the experiment with SK-MEL-2 melanoma; 75.7% in the experiment on EKVX NSCLC; 102% in the experiment with SN12C renal; 65.2% with UO-31 renal; 106% with TK-10 renal; 95.2% in the experiment on ACHN renal. Further, the growth is 75.1% in the experiment with CAKI-1 renal, 114% in the experiment with A498 renal, 96.2% in the experiment on CCRF-CEM leukemia and -17.6% (active) in the experiment on MOLT-4 leukemia.

`COc1ccc(-c2cc(-c3ccccc3)nc(N3CCN(CCNc4ccnc5cc(Cl)ccc45)CC3)n2)cc1`: the growth with SK-MEL-2 melanoma is -9.46% (active); with EKVX NSCLC, 79.9%; in the experiment on SN12C renal, -43.3% (active); in the experiment with UO-31 renal it was -4.9% (active); with TK-10 renal, -13.4% (active); with ACHN renal, 66.3%. Moreover, the growth in the experiment with CAKI-1 renal was -24.9% (active); in the experiment on A498 renal it was 15.3%; with CCRF-CEM leukemia, 3.98% (active); in the experiment with MOLT-4 leukemia it was -1.76% (active).

Turning to `O=S(=O)(Oc1ccc(Br)cc1)c1ccc(Cl)cc1`, the growth is 116% in the experiment with SK-MEL-2 melanoma; 95.7% in the experiment with EKVX NSCLC; 105% with SN12C renal; 82.3% in the experiment on UO-31 renal; 84.1% in the experiment with TK-10 renal; 117% with ACHN renal. Besides, the growth in the experiment with CAKI-1 renal is 105%; in the experiment with A498 renal, 86.6%; in the experiment with CCRF-CEM leukemia it was 97%; in the experiment on MOLT-4 leukemia, 85.1%.
